PubChem BioAssay AID720519 (National Center for Advancing Translational Sciences (NCATS), 2013)
Records with an inconclusive call do not appear. Calls follow the shape of the dose curve; as a rule, active = well fitted activation curve with a large enough effect; inconclusive = small, poorly fitted or top-dose-only effect; inactive = flat fitted curve, though single readings scatter.

Assay: qHTS for Inhibitors of Cell Surface uPA Generation: Confirmatory Assay for Cherry-picked Compounds; also: 0% is about no effect
Conditions: cell surface uPA activity generation, qHTS confirmation; series mostly up to 115 µM; inhibition: at the top concentration
Method in brief: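 RAW 264.7 cells at 4000/well, incubated overnight, then treated with compounds. After 24 h at 37 C, viability was read by ATPlite luminescence. An increase in signal indicates blocked uPA-dependent LF entry.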

inhibition, inactive:
COc1ccc(C2NC(=O)CCC2[N+](=O)[O-])c(OC)c1OC (stereo not drawn) -2.72%
CCOC(=O)C1=CC[C@@H](c2cc3ccc(OC)cc3n2C)N(S(=O)(=O)c2ccc(C)cc2)[C@H]1C(=O)OCC -1.93%
CCOC(=O)C1(CC2CCCCO2)CCN(Cc2nccn2-c2cccc(C)c2)CC1 (stereo not drawn) -2.87%
